Assay [1] has as its target Calcium/calmodulin-dependent protein kinase type II subunit alpha (Homo sapiens) (UniProt Q9UQM7). Conditions: at 1 µM.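 Note: reported value is a mean percent inhibition of CAMK2A.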
The target of assay [2] is Calcium/calmodulin-dependent protein kinase type II subunit delta (Homo sapiens) (UniProt Q13557). Conditions: at 0.1 µM.
For assay [3] the target is unchanged. Conditions: at 1 µM.
In assay [4] the target is T1, Calcium/calmodulin-dependent protein kinase type IV (Homo sapiens) (UniProt Q16566).
T1 sequence (whole entry): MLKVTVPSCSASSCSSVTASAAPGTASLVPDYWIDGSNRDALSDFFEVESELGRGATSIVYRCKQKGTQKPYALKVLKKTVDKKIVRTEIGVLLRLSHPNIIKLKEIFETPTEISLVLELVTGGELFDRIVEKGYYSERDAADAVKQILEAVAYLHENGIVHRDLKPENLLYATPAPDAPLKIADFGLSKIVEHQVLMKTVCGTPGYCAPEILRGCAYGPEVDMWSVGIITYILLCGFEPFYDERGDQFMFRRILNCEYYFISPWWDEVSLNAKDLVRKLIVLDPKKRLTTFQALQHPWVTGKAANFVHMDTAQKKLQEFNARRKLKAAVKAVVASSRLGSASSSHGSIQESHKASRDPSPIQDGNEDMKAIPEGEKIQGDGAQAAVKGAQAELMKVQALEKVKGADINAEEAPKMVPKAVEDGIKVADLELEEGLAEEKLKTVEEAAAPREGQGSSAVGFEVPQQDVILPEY
Conditions: at 0.1 µM.

Assay [5] concerns the target T1, Calcium/calmodulin-dependent protein kinase type IV (Homo sapiens). Conditions: at 1 µM.
In assay [6] the target is T2, Serine/threonine-protein kinase Chk1 (Homo sapiens) (UniProt O14757).
T2 sequence (whole entry): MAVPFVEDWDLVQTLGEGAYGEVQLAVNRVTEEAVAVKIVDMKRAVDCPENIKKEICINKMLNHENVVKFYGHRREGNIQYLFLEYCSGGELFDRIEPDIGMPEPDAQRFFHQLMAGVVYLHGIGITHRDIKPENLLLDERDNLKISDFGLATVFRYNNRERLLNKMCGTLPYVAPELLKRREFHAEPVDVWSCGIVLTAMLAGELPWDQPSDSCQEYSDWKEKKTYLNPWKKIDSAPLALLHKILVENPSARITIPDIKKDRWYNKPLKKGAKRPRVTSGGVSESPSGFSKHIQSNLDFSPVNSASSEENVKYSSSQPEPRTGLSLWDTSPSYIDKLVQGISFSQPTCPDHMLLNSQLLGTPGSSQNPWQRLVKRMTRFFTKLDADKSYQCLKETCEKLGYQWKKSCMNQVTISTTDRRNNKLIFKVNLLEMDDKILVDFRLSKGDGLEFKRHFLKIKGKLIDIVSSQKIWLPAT
Conditions: at 0.1 µM.

Assay [7] deals with T2, Serine/threonine-protein kinase Chk1 (Homo sapiens). Conditions: at 1 µM.
The target of assay [8] is Serine/threonine-protein kinase Chk2 (Homo sapiens) (UniProt O96017). Conditions: at 0.1 µM.
Serine/threonine-protein kinase Chk2 (Homo sapiens), sequence (O96017 whole entry): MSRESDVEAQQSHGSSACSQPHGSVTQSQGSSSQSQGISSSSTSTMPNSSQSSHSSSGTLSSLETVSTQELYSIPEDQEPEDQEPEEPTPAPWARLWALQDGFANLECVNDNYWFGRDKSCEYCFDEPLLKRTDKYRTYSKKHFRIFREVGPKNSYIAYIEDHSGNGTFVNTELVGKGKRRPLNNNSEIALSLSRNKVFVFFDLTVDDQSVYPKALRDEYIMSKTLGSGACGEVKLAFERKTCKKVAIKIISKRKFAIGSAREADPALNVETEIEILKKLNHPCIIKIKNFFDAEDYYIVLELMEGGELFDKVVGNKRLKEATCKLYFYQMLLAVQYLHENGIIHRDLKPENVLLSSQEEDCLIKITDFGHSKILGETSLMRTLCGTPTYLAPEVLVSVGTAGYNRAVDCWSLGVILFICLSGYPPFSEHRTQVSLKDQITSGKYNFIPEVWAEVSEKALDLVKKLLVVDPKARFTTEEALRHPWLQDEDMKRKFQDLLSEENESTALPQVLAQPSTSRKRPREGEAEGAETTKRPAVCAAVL
Assay [9] has the same target. Conditions: at 1 µM.
For assay [10], the target named is Death-associated protein kinase 1 (Homo sapiens) (UniProt P53355). Conditions: at 0.1 µM.
Death-associated protein kinase 1 (Homo sapiens), sequence (P53355 whole entry, looked up): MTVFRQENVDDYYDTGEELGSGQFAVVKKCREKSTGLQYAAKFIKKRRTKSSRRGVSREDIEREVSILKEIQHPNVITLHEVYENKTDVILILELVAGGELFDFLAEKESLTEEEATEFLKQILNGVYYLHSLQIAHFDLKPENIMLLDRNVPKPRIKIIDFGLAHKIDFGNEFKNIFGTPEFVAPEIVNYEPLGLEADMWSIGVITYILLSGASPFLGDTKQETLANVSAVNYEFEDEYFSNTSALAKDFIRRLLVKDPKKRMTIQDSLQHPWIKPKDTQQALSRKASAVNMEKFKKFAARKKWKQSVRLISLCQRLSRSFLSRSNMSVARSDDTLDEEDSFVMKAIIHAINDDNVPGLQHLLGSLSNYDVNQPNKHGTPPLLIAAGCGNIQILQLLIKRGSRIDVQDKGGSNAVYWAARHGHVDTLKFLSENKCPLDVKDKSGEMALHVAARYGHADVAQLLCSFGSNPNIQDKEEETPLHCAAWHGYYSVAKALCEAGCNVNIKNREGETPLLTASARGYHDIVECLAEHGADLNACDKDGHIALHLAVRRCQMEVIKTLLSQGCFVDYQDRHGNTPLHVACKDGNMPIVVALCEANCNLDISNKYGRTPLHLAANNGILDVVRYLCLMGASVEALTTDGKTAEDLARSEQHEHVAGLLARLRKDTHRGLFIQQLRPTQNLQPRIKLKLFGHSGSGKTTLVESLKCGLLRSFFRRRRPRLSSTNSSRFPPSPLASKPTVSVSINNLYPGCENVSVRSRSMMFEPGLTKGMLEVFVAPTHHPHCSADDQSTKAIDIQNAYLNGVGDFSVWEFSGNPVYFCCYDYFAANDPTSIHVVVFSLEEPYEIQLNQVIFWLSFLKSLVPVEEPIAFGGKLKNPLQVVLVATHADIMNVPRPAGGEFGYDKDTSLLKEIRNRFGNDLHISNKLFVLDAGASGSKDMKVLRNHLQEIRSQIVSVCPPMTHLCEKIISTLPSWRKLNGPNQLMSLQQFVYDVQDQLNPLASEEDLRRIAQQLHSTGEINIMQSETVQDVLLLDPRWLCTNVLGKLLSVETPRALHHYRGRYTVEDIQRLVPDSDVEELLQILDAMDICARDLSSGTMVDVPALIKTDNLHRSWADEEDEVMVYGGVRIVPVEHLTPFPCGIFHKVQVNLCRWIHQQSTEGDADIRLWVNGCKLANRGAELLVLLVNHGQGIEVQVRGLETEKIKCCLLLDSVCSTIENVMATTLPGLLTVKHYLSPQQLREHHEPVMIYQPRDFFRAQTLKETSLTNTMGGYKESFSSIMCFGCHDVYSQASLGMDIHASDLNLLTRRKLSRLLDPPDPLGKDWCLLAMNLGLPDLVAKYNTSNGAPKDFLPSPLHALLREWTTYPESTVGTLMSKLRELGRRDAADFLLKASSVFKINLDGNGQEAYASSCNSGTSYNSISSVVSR
The target is the same in assay [11]. Conditions: at 1 µM.
Assay [12] addresses T3, Serine/threonine-protein kinase DCLK2 (Homo sapiens) (UniProt Q8N568).
T3 sequence (whole entry): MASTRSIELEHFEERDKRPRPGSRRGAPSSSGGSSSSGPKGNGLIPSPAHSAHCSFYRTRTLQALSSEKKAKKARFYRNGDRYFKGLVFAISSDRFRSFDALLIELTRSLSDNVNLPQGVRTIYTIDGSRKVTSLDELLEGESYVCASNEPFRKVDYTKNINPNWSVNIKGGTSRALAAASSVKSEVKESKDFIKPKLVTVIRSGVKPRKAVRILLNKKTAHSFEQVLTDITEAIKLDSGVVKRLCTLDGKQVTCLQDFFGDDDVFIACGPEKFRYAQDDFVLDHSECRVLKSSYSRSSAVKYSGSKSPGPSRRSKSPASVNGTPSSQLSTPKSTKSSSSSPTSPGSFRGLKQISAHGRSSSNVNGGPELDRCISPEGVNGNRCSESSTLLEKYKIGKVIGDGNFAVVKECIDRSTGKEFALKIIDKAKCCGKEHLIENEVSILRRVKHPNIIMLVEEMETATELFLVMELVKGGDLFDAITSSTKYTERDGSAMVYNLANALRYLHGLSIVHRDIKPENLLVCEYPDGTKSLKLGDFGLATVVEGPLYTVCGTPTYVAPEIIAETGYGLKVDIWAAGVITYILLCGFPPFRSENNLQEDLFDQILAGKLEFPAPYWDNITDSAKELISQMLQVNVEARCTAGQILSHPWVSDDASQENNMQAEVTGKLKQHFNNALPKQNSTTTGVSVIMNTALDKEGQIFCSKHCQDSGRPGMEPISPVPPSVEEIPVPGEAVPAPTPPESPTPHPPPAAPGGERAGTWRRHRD
Conditions: at 0.1 µM.

For assay [13], the target named is T3, Serine/threonine-protein kinase DCLK2 (Homo sapiens). Conditions: at 1 µM.
Assay [14] concerns the target MAP kinase-activated protein kinase 2 (Homo sapiens) (UniProt P49137). Conditions: at 0.1 µM.
For assay [15] the target is unchanged. Conditions: at 1 µM.
In assay [16] the target is MAP kinase-activated protein kinase 3 (Homo sapiens) (UniProt Q16644). Conditions: at 0.1 µM.
MAP kinase-activated protein kinase 3 (Homo sapiens), sequence (Q16644 whole entry, looked up): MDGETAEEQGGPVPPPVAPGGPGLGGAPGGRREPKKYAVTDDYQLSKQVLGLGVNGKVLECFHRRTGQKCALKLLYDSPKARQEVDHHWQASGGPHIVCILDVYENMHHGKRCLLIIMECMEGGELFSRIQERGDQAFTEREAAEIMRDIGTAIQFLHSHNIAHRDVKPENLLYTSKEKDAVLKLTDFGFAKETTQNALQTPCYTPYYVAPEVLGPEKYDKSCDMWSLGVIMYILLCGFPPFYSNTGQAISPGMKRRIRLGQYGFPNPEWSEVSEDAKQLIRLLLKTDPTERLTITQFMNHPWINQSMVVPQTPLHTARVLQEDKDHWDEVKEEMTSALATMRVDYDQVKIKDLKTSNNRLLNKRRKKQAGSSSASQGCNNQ
The target is the same in assay [17]. Conditions: at 1 µM.
Assay [18] concerns the target Serine/threonine-protein kinase MARK1 (Homo sapiens) (UniProt Q9P0L2). Conditions: at 0.1 µM.
The target is the same in assay [19]. Conditions: at 1 µM.
The target of assay [20] is MAP/microtubule affinity-regulating kinase 3 (Homo sapiens) (UniProt P27448). Conditions: at 0.1 µM.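 Note: mean percent inhibition of MARK3 kinase activity, measured within the GSK PKIS screening panel.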
MAP/microtubule affinity-regulating kinase 3 (Homo sapiens), sequence (P27448 whole entry, looked up): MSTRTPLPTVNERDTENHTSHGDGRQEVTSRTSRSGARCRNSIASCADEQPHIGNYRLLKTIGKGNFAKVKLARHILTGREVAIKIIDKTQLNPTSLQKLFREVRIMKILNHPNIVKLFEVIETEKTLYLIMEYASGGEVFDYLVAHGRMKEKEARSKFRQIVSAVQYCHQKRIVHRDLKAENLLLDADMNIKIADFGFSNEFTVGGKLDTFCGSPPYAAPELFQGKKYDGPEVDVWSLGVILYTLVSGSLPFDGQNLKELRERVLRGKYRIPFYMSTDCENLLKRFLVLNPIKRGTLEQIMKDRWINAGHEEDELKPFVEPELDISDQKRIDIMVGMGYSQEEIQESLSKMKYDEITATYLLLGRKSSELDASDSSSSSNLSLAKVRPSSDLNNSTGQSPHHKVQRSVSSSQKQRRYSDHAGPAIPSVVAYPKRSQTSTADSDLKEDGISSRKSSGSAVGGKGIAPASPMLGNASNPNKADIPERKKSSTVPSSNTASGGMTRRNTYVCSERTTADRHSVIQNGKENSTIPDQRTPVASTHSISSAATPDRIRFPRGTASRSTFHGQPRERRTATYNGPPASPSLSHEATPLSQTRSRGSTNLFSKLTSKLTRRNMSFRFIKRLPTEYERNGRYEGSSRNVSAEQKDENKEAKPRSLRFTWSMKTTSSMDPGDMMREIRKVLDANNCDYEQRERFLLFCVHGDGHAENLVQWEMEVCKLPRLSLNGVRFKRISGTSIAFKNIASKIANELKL

Each structure is given as a SMILES string.

Calcium/calmodulin-dependent protein kinase type II subunit alpha (Homo sapiens), sequence (Q9UQM7 whole entry): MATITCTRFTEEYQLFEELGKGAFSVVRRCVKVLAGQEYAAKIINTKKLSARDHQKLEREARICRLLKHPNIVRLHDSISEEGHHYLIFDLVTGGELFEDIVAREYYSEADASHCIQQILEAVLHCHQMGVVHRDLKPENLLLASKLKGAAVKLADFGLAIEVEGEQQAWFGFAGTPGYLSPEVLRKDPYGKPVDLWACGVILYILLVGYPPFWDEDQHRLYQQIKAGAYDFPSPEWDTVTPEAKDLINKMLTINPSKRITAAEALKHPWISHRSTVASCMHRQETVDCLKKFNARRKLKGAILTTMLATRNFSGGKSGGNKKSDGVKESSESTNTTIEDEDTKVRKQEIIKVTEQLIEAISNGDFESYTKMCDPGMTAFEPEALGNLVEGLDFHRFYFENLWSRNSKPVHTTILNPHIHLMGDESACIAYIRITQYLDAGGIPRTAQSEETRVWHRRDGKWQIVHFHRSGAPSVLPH
MAP kinase-activated protein kinase 2 (Homo sapiens), sequence (P49137 whole entry, looked up): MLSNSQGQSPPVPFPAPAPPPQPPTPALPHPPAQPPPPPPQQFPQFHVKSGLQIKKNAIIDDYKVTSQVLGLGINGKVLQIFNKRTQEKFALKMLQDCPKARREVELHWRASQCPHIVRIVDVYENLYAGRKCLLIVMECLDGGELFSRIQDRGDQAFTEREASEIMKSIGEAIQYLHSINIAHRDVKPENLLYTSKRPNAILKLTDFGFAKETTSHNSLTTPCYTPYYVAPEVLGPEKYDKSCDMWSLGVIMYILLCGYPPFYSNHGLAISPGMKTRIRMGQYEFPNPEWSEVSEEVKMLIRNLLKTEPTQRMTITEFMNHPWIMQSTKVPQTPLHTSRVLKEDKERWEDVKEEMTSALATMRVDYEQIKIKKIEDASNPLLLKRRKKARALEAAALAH
Serine/threonine-protein kinase MARK1 (Homo sapiens), sequence (Q9P0L2 whole entry, looked up): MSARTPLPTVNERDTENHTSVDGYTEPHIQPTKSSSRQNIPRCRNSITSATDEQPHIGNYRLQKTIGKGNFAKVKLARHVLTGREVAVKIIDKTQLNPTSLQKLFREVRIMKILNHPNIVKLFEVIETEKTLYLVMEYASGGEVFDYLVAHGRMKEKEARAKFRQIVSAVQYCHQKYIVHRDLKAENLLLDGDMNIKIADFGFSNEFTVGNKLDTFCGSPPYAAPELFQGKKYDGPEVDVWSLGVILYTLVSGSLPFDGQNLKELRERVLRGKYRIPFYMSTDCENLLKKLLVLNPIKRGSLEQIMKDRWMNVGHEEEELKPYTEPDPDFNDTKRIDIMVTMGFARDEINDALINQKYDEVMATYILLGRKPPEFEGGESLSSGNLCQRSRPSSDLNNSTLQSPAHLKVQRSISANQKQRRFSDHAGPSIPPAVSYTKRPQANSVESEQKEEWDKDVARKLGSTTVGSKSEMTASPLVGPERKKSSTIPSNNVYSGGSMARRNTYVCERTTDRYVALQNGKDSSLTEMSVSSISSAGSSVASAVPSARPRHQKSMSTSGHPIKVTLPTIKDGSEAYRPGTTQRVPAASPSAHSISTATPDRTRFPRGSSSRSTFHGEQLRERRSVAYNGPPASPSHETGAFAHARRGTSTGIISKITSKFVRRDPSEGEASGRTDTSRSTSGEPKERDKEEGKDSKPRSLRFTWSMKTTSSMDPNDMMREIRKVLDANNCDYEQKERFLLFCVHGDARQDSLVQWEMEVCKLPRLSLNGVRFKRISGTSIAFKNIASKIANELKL

With `COc1ccc(-c2oc3ncnc(N)c3c2-c2ccc(NC(=O)Nc3cc(C(F)(F)F)ccc3F)cc2)cc1`, the inhibition – broadly, the relative decrease from the control value, in per cent – in assay [1] was determined as 16.9%; in assay [2], 6.01%; in assay [3] it was 21.5%; in assay [4], 0.6%; in assay [5], 13.4%; in assay [6] it was 8.35%. The inhibition in assay [7] was 6.88%; in [8] it was 2.06%; in [9], 3.88%; in assay [10], 5.33%; in [11], 4.78%; in [12], 1.65%. The inhibition in [13] stood at 6.21%; in [14], 2.26%; in assay [15], 2.83%; in assay [16], 4.08%; in assay [17] it was 16.3%; in [18], 3.02%. Also, the inhibition in assay [19] turned out to be 6.8%; in assay [20] it was 0.75%.
Take `CCCN(CCS(C)(=O)=O)Cc1ccc(-c2ccc3ncnc(Nc4ccc(OCc5cccc(F)c5)c(Cl)c4)c3c2)o1`: the inhibition in assay [1] was 0.76%; in [2] it was 1.58%; in assay [3], 1.84%; in [4], 1.01%; in [5], 2.17%; in assay [6], 7.57%. Moreover, the inhibition in [7] turned out to be 6.58%; in [8], 5.44%; in assay [9], 6.1%; in assay [10] it was 8.24%; in [11] it was 8.65%; in assay [12], 0.95%. For the same molecule, the inhibition in assay [13] came out at 0.44%; in assay [14], 3.34%; in assay [15], 3.18%; in assay [16] it was 7.91%; in [17] it was 7.63%; in [18] it was 0.08%. Further, the inhibition is 0.29% in [19] and -1.25% in [20].
With `CC(C)COC(=O)c1ccc2c(c1)/C(=C/Nc1ccc(S(N)(=O)=O)cc1)C(=O)N2`, the inhibition in assay [1] came out at 17.5%; in assay [2] it was 4.43%; in assay [3] it was 36.7%; in assay [4] it was 1.85%; in [5] it was 3.51%; in assay [6], 0.91%. For the same molecule, the inhibition is 18.1% in assay [7]; -0.46% in assay [8]; 13.5% in assay [9]; -2.01% in assay [10]; 3.08% in assay [11]; -2.21% in assay [12]. The inhibition in assay [13] was 10.2%; in [14], -0.97%; in assay [15], -1.28%; in assay [16], -2.74%; in assay [17], -2.61%; in assay [18], 42.7%. For the same molecule, the inhibition in [19] turned out to be 87.1%; in assay [20] it was 33.3%.
As to `FC(F)(F)c1cccc(-c2nn3ncccc3c2-c2ccnc(Nc3ccc4c(c3)OCCO4)n2)c1`, the inhibition was determined as 2.43% in [1]; 1.59% in [2]; 3.33% in assay [3]; 0.49% in [4]; 0.92% in assay [5]; 1.89% in assay [6]. Also, the inhibition in assay [7] is 2.98%; in assay [8] it was 1.74%; in assay [9] it was 3.43%; in assay [10], 2.28%; in assay [11], 4.46%; in assay [12], 0.29%. In addition, the inhibition was -0.51% in assay [13]; 0.54% in assay [14]; 0.88% in assay [15]; 12.3% in [16]; 31.9% in assay [17]; 2.64% in [18]. Further, the results for the inhibition in assay [19] and in [20] were 3.63% and 2.14%, respectively.
`Fc1ccc(-c2nn3ccccc3c2-c2ccncc2)cc1`: the inhibition in assay [1] was 0.25%; in assay [2] it was 0.43%; in assay [3], 2.99%; in assay [4], 1.16%; in assay [5], 1.98%; in assay [6], 0.22%. Besides, the inhibition was -0.04% in assay [7]; -0.38% in assay [8]; 0.19% in assay [9]; 0.72% in assay [10]; 0.99% in [11]; 1.01% in [12]. For the same molecule, the inhibition is -2.66% in assay [13]; 0.22% in assay [14]; 0% in assay [15]; 14.4% in [16]; 28.4% in assay [17]; 1.76% in assay [18]. Also, the inhibition came to 2.2% in [19] and 1% in assay [20].
On to `CCn1c(-c2nonc2N)nc2ccccc21`, for which the inhibition is 5.38% in [1]; 4.24% in assay [2]; 4.89% in assay [3]; -0.37% in assay [4]; 1.93% in assay [5]; 6.35% in assay [6]. Moreover, the inhibition in [7] was 4.95%; in [8], 0.53%; in [9], 1.9%; in assay [10] it was 4.46%; in assay [11] it was 7.32%; in assay [12], -0.38%. For the same molecule, the inhibition was -3.76% in assay [13]; 0.79% in [14]; 1.12% in assay [15]; 3.15% in assay [16]; 1.52% in assay [17]; 2.03% in assay [18]. In addition, the inhibition in assay [19] was determined as 3.52%; in assay [20] it was 3.42%.
Regarding `O=S(=O)(CCNCc1ccc(-c2ccc3ncnc(Nc4ccc(OCc5cccc(F)c5)c(Cl)c4)c3c2)o1)c1ccccc1`, the inhibition in [1] was 2.35%; in assay [2], 3.72%; in [3], 4.42%; in assay [4], -0.6%; in assay [5], 0.28%; in [6], 7.26%. Besides, the inhibition was determined as 10.1% in assay [7]; 2.55% in assay [8]; 3.38% in [9]; 8.91% in assay [10]; 6.96% in assay [11]; 1.44% in assay [12]. For the same molecule, the inhibition in assay [13] amounted to 2.85%; in assay [14] it was 2.31%; in assay [15] it was 2.57%; in assay [16], 7.71%; in [17], 7.76%; in assay [18], 3.69%. In addition, the inhibition is 5.01% in assay [19] and 3.94% in assay [20].
